Source: PubChem (National Center for Advancing Translational Sciences (NCATS))
The list is not random: actives were taken first. Their share in the collection is about 10%.
HP1b chromo inh: blocks HP1-beta chromodomain binding to methylated histone tails. Potency, µM (titrated, usually from 114 µM), actives largely listed as inhibitors. AlphaScreen HP1-beta / biotin-H3K9me3 peptide binding. actives 0.56% (n = 390,000); further: nearly all actives have a fitted effect of over 70% in size
Target sequence (P83916 whole entry, looked up): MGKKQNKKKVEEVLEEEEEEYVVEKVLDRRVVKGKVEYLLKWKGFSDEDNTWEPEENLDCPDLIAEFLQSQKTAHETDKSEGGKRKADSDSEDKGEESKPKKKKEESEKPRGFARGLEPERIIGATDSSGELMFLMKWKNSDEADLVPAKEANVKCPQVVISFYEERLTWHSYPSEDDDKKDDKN
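AlphaScreen: HP1-beta (50 nM) preformed 30 min with biotin-H3(1-18)K9me3 peptide (50 nM) in PBS pH 7.4, 0.01% Tween-20. Compound added for 30 min at RT, then streptavidin donor/nickel chelate acceptor beads (10 ug/mL) for 30 min.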
JMJD2A Tudor: blocks the human JMJD2A Tudor domain | O75164 | AlphaScreen JMJD2A-Tudor / H3K4me3 peptide binding | Potency, µM (highest dose often 114 µM), most hits filed as inhibitors | actives 4.4% (n = 390,000) | AID 504339; further: nearly all actives have a fitted effect of over 50% in size
GLS inh: blocks human kidney-isoform glutaminase activity; O94925; GLS enzymatic activity, qHTS titration; Potency, µM (doses to about 45.5 µM), most hits filed as inhibitors; actives 0.21% (n = 410,000); AID 624170
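Enzyme dispensed in phosphate buffer (45 mM, pH 8.2, 0.02% Tween-20), compounds pinned in, then 1 mM L-glutamine solution and the glutamate oxidase–HRP–Amplex Red mix added; fluorescence read immediately and again after 30 min at room temperature.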
BAZ2B inh: BAZ2B (human) inhibition | AID 504333 | Potency, µM (top dose mostly 114 µM), usual class: inhibitors | actives 4.4% (n = 360,000) | AlphaScreen BAZ2B-H3K14Ac peptide displacement; further: nearly all actives have a fitted effect of over 60% in size
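Protein-peptide AlphaScreen: BAZ2B 50 nM, b-H3K14Ac 50 nM, 1x PBS pH 7.4 + 0.01% Tween-20. Preincubation 30 min RT; cpd 30 min RT (top 110 uM); beads 20 min RT, light-protected.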
G9a inh: G9a (human) methyltransferase inhibition. actives 8.8% (n = 350,000). G9a H3K9 monomethylation, AlphaScreen, 2 h. Potency, µM (titrated, usually from 102 µM), hits mostly inhibitors; further: nearly all actives have a fitted effect of over 75% in size
Target sequence (Q96KQ7 913-1193 limits assumed): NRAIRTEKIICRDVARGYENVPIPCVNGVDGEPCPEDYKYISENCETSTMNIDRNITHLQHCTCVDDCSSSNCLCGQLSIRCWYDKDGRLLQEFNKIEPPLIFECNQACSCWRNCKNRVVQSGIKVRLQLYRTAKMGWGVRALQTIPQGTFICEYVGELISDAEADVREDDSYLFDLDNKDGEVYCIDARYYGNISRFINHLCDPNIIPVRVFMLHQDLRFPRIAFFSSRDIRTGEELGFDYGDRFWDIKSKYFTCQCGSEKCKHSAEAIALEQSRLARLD
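G9a (20 nM) was preincubated 15 min with compound, then reacted 2 h at room temperature with 500 nM biotin-H3K9 peptide and 20 µM SAM. Monomethyl-H3K9 detected by AlphaScreen using anti-H3K9me1 antibody.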
Large screens that a line does not name were inactive. The call rests on the fitted dose curve; in most records, active means well fitted curve in the direction sought with a large enough effect; inconclusive means small, poorly fitted or top-dose-only effect, or another doubt; inactive means no such curve, though single readings can be large; an effect the other way counts as inactive or inconclusive.

CN(C)c1ncc2nc(CCc3ccccc3)c(=O)n(Cc3ccc(F)cc3)c2n1	none (no result: HP1b chromo inh, JMJD2A Tudor, GLS inh, BAZ2B inh)
Cc1cc(C=O)c(C)n1-c1cccc(C(=O)O)c1	BAZ2B inh 79.4µM, G9a inh 39.8µM
CCCn1nc(C(=O)N(C)CC(=O)Nc2ccc(OCC)c(OCC)c2)c2ccccc2c1=O	none
CCN1C(=O)/C(=C2/C=Cc3ccccc3N2CC)SC1=S	HP1b chromo inh inconclusive, JMJD2A Tudor 11µM, BAZ2B inh 7.9µM, G9a inh 13µM
Cc1cccn2c(CN(C)CCC3CCCCO3)c(C(=O)N3CCCCC3)nc12 (configuration not stated)	none
CCCCN(CCCNC(=O)C1CCN(S(=O)(=O)N2CCOCC2)CC1)c1ccccc1	JMJD2A Tudor inconclusive, G9a inh 40µM
CC(=O)c1cccc(NC(=S)NNC(=O)c2ccco2)c1	G9a inh 35µM
Cc1cc(-c2ccc(S(=O)(=O)N(C)Cc3ccccc3)cc2)on1	none
CN(C)CCN(C(=O)c1ccccc1Cl)c1nc2c(Cl)cccc2s1	HP1b chromo inh inconclusive, JMJD2A Tudor 25.1µM, G9a inh 10µM
COc1ncc(-c2ccc(N3C(c4ccsc4)=Cc4ccc(F)cc4C3CC(C)=O)cc2)cn1 (configuration not stated)	none (no result: HP1b chromo inh, JMJD2A Tudor, BAZ2B inh, G9a inh)
O=C(O)CCCCCn1c(O)c(C=C2N=c3ccccc3=N2)sc1=S	BAZ2B inh 50µM, G9a inh 8.9µM
O=C(O)CC(Sc1n[nH]c(=S)s1)C(=O)O (configuration not stated)	JMJD2A Tudor 45µM, BAZ2B inh 79µM (no result: G9a inh)
COC(=O)c1ccc(NC(=O)N2CCC(CN3CCc4ccccc4C3)CC2)cc1	none
CCN(Cc1ccccc1)c1ccc(N=Nc2nn(C)c(C)c2[N+](=O)[O-])cc1	HP1b chromo inh inconclusive, JMJD2A Tudor 6.31µM, BAZ2B inh 8.91µM, G9a inh 10µM
CNc1ncnc2c1ncn2[C@@H]1O[C@H](COP(=O)(O)O)[C@@H](O)[C@H]1O	none (no result: HP1b chromo inh, JMJD2A Tudor, GLS inh, BAZ2B inh)
COc1ccc(-n2c(Cc3cccn3C)nnc2SCC(=O)Nc2cccc(NC(C)=O)c2)cc1	BAZ2B inh inconclusive
OCCN1CCN(CC(O)COC(c2ccc(F)cc2)c2ccc(F)cc2)CC1 (configuration not stated)	HP1b chromo inh inconclusive, JMJD2A Tudor 7.1µM, BAZ2B inh 40µM
CC(C)CN(C)c1nc(N)c(C(=O)N=C(N)N)nc1Cl	none (no result: HP1b chromo inh, JMJD2A Tudor, GLS inh, BAZ2B inh)
CCN(C(=O)C=Cc1ccco1)c1ccccc1	none (no result: BAZ2B inh, G9a inh)
CCCOC(=O)C1[C@H]2C(=O)N(Cc3ccco3)C[C@]23C=C[C@H]1O3 (some centres not stated)	G9a inh 50µM
Cc1ccc(NCC(=O)c2ccccc2)cc1Cl	none
CN(C)CCCNC(=O)c1cc(C(=O)c2ccccc2)c[nH]1	none
Cc1sc(-c2cc3ccccc3oc2=O)nc1-c1ccc(Cl)cc1	none
COc1ccc(-n2ccn(Cc3ccccc3C)c(=O)c2=O)cc1	none
COc1ccc2nc(NC(=O)CSc3nc(SC)ns3)sc2c1	G9a inh 20µM
Cc1ccc(C2=NS(=O)(=O)N(C)C(C(=O)Nc3ccc(F)cc3F)=C2)cc1	JMJD2A Tudor inconclusive, G9a inh 70.8µM
COc1ccc(OC)c(C(C[N+](=O)[O-])c2c(C)cc3ccccn23)c1 (configuration not stated)	HP1b chromo inh inconclusive, JMJD2A Tudor inconclusive, BAZ2B inh inconclusive, G9a inh 45µM
O=C(C1CCCCC1)N(CCN1CCN(c2ccccc2CO)CC1)c1ccccn1	none (no result: HP1b chromo inh, JMJD2A Tudor, GLS inh, BAZ2B inh)
CC(=O)c1cccc(NC(=O)CN2C(=S)NC(C)(C)CC2C)c1 (configuration not stated)	G9a inh 32µM
CC(=O)Nc1ccc(-c2ccnc3c2CC(C)(C(=O)NCc2ccc(N(C)C)cc2)O3)cc1 (configuration not stated)	none (no result: HP1b chromo inh, JMJD2A Tudor, BAZ2B inh, G9a inh)
O=C(CCS(=O)(=O)c1ccccc1)Nc1nc2c(s1)COc1ccccc1-2	G9a inh 50.1µM
O=C(Nc1nc(-c2ccccn2)cs1)c1ccc(Cl)s1	JMJD2A Tudor 79µM, BAZ2B inh 22µM, G9a inh inconclusive
CCn1c(=O)c2cc(C(=O)NCc3ccc(F)cc3Cl)sc2c2ccccc21	none
O=C1c2ccccc2-n2c1nc1ccccc1c2=O	none
CCCCNC(=O)C(CC)Sc1nc2ccccc2c(=O)n1Cc1ccco1 (configuration not stated)	none
CN(C)CCNC(=O)c1cccc(NS(=O)(=O)c2ccc(Cl)c(Cl)c2)c1	G9a inh inconclusive (no result: BAZ2B inh)
S=c1[nH]nc(-c2cccs2)n1/N=C/c1c(Cl)cccc1Cl	JMJD2A Tudor inconclusive, G9a inh 1.26µM
O=C(COC(=O)CCc1nc2ccccc2c(=O)[nH]1)Nc1ccccc1	GLS inh inconclusive (no result: BAZ2B inh, G9a inh)
COc1ccc(NS(=O)(=O)c2cc3c(cc2C)N(C)CCO3)cc1	JMJD2A Tudor inconclusive, BAZ2B inh 50.1µM
COc1cccc(/C=N/Nc2ncnc3scc(-c4ccccc4)c23)c1O	JMJD2A Tudor 45µM, BAZ2B inh 13µM, G9a inh inconclusive
COc1cccc(C=Nc2cc(C(C)C)c(O)cc2C)c1O	HP1b chromo inh 79.4µM, JMJD2A Tudor 56.2µM (no result: BAZ2B inh, G9a inh)
CCOC(=O)N1CCC2(CC1)OC(=O)C(C)=C2C(=O)NCc1cccc(F)c1	none
CC(C)CCn1c(=O)c2cccnc2n(CC(=O)Nc2ccc(F)cc2)c1=O	none
COc1ccc(CC2(C)OC(c3ccc(C)cc3)=NN2C(C)=O)cc1 (configuration not stated)	none
